# Measurements: ChEMBL document CHEMBL4513216, “Probing the Open Global Health Chemical Diversity Library for Multistage-Active Starting Points for Next-Generation Antimalarials” (ACS Infect Dis, 2020)
# In all, about 69,000 compounds went through this assay and about 8,600 (12%) showed an effect of 50% or more. Shown is part of a subset that was picked to be rich in strong results.
# System: Plasmodium berghei
# Experiment: Screen against P. berghei liver stage (PbLuc), transformed with Luciferase, at 10uM
# Type: functional, HepG2
# Conditions: tested at 10 uM
row,Compound,INHIBITION [%]
1,O=C(c1csc(I)c1)N1CCc2c(ncn2C2CC2)C1,76
2,CN(C)c1ncc(-c2cc(C(=O)NCCO)n(CC3CC3)c2)cn1,26.3
3,Cc1ccc(-c2nc(CN3CCCC(Cn4cncn4)C3)no2)cc1 (stereo unspecified),-28.3
4,CC(C)N(CCO)C(=O)c1cc(COc2ccc3c(c2)CCCC3)on1,-15.6
5,COc1ccc(CN(C)C(=O)CN2CC(n3cc(C)cn3)C2)cc1F,17.1
6,CCNc1ncc(CN2CCOC(Cc3cccc(OC)c3)C2)cn1 (stereo unspecified),15.2
7,CSc1nc2ccsc2c(=O)n1CC(=O)N(C)c1ccccc1,36.8
8,O=C(Cn1ccc2ccc(F)cc21)NCc1ccc(C(=O)O)cc1,6
9,Cc1ccccc1CCC(=O)N1CCCC(c2cc(C(N)=O)[nH]n2)C1 (stereo unspecified),11.9
10,Cc1cc(C(=O)N2CCCCC2c2nc(C)cs2)[nH]n1 (stereo unspecified),35.7
11,Cc1csc(C2(NCC(O)COC(C)C)CCCC2)n1 (stereo unspecified),9.41
12,Cc1cccnc1[C@H](C)NC(=O)c1cccc(CC2CCNCC2)c1,15
13,Cc1nn(C)c(N(C)C)c1CNC1CCOc2ccccc21 (stereo unspecified),-5.05
14,OCCc1ncnn1Cc1cccc(Cl)c1,0.426
15,CC(C)OCc1ccccc1CNC(=O)C(C)S(=O)(=O)C(C)C (stereo unspecified),3.84
16,c1coc(CN2CCO[C@H]3[C@@H](OCC4CC4)CC[C@@H]32)c1,6.67
17,Cc1nn(C)c(C)c1C1COCCN1c1ncncc1Br (stereo unspecified),57.7
18,CC(c1ccccc1)N1CCC(NC(=O)CCc2ccsc2)CC1 (stereo unspecified),4.22
19,CC(=O)NCc1nn(C)c2c1CN(Cc1ccsc1)C2,69.7
20,CC(C)NC(=O)COc1cccc(-c2nc(C(C)C)no2)c1,26.8
21,Cc1cnn(CC2CCCN2C(=O)c2ccc3c(c2)nnn3C)c1 (stereo unspecified),23.2
22,CCc1ncc(C(=O)N2C[C@@H](C)O[C@@H](C)C2)cn1,24.8

row,Compound,INHIBITION [%]
1,COC(=O)c1ccccc1S(=O)(=O)NC(=O)c1cccc2c1OCCO2,-7.36
2,CC(NC(=O)N1CCCN(CC(F)F)CC1)c1ccco1 (stereo unspecified),62.3
3,Cc1ccc(Cc2cnc(C3CCNCC3)cn2)cc1,13.5
4,Cc1nn(C(C)(C)C)c(=O)n1CC(=O)NC(C)(C)C,-53.6
5,O=C(CCC1CCCO1)NCc1ccccc1Cn1cncn1 (stereo unspecified),34.7
6,Cc1noc(C)c1CN(C)c1nc(C2CCCC2)nc2c1cnn2C,20
7,Cc1nc(CCNC(=O)C(N)c2c(C)n[nH]c2C)sc1C (stereo unspecified),56
8,Cc1nc2n(n1)CC(Nc1cc(C(F)(F)F)nc3ncnn13)CC2 (stereo unspecified),-29.2
9,CC(C)n1nc2c(cc1=O)CN(Cc1nc(-c3ccco3)no1)CC2,54.4
10,CCN1C(=O)CCCC12CCCN(C(=O)c1occc1C)C2 (stereo unspecified),23.5
11,CC(O)CN(C(=O)NC1CCN(CC2CCCCC2)CC1)C(C)C (stereo unspecified),21.2
12,Cc1ccc(N2CCC3(CCN(Cc4csc(C)n4)C3=O)C2)nn1 (stereo unspecified),47.5
13,O=C(NCc1ccnc(-n2cccn2)c1)C1CC(=O)N(CC2CC2)C1 (stereo unspecified),-25.9
14,Cc1nccn1CC1CCN(C(=O)Cc2ccccc2)CC1,65.9
15,O=C(c1cccnc1)N1C[C@H]2CC[C@@H](C1)N(Cc1cc(F)ccc1F)C2,19.2
16,CC(=O)N1C[C@H]2CCCN(Cc3ccc(C)o3)[C@H]2C1,-3.58
17,CCN(CCCc1ccccc1C)S(C)(=O)=O,14.1
18,CN(CC(=O)NCc1ccco1)Cc1nc2c(s1)CCCC2,40.8
19,CC(=O)N1CCC(c2cccc(Oc3ccccc3)n2)CC1,9.98
20,CCN1Cc2ccccc2CC2(CCN(C)CC2)C1=O,26.5
21,CCOc1c(Br)cc(CNC(C)c2nnc3n2CCC3)cc1OC (stereo unspecified),50.8
22,Cc1oc(C(=O)O)cc1S(=O)(=O)Nc1cc(F)ccc1F,21

row,Compound,INHIBITION [%]
1,Nc1nc(CCC(=O)N2C[C@H](c3ccccc3)[C@@H](N)C2)cs1,51
2,CCOc1ncccc1NC(=O)c1ccc(C)s1,23.2
3,O=C(N1CCCC1)N1CCO[C@H]2[C@@H](Oc3ccccn3)CC[C@@H]21,35.3
4,Cc1nc(CN2CCN(C(=O)CCc3cccc(Cl)c3)CC2)no1,75.2
5,CC1c2ncc(Cn3cccn3)n2CCN1Cc1cccnc1 (stereo unspecified),-9.26
6,O=C(COC[C@H]1CC[C@H]2[C@H](CCN2c2ncccn2)O1)N1CCCC1,1.81
7,Cc1cc(NCc2cccc(C#N)c2)ccc1C(N)=O,-0.759
8,CN(C)C1(CNc2nccc(C3CCCC3)n2)CCOCC1,-15.3
9,CCOCC1CCN(C(=O)C(c2cccc(F)c2)N(C)C)CC1 (stereo unspecified),17.5
10,CC(C)(C)n1cc(C(=O)O)c(-c2ccc(F)cc2F)n1,68.3
11,Cc1ccc(CN2CCN(Cc3ccc(N(C)C)nc3)CC2=O)cc1C,44
12,CC1(C(=O)N2CCOCC2)CN(CC2CCOCC2)CCO1 (stereo unspecified),7.25
13,NC1CCCCN(Cc2cc(-c3ccccc3OC(F)(F)F)no2)C1 (stereo unspecified),79.7
14,CSc1ccccc1CN1CCCn2nc(CNC(=O)N(C)C)cc2C1,-19.4
15,Oc1ccc(N2CCC(Cc3ccccc3)CC2)nn1,83.8
16,COCCC(=O)N(C)Cc1nc(C(F)(F)F)cs1,-26.8
17,CNCCc1nc2cc(F)ccc2[nH]1,-2.37
18,COCCN(C)C[C@@H]1CN(C(=O)c2ccc(SC)cc2)C[C@@H]1CO,19.4
19,CC(C)N1CCCn2nc(C(=O)NCCc3c[nH]cn3)cc2C1,18.2
20,COc1cccc([C@H]2CN(C(=O)c3ccccc3)[C@@H]3CCCN[C@H]23)c1,55.6
21,COc1ccc(C2CCCN2C(=O)c2cc(C(C)C)on2)cc1 (stereo unspecified),-75.1
22,Cn1ccnc1-c1cn(Cc2cn3c(n2)SCC3)nn1,5.75

row,Compound,INHIBITION [%]
1,Cn1cc(CN2CC[C@H]3OCC[C@@H](C(=O)NCc4ccco4)[C@@H]3C2)cn1,5.96
2,N#CC1(C(=O)NCc2ccc(F)cc2)CCCC1,-22.1
3,Cc1ncc2c(n1)CN(CCCc1ccccc1)CC2,-21.8
4,COCc1nc(C(=O)OCC2CCN(c3ccccc3)C2)cs1 (stereo unspecified),18.3
5,c1coc(CN2C[C@@H]3CN(Cc4ccoc4)CCO[C@@H]3C2)c1,24.6
6,O=C(NCCn1ccc(-c2ccncc2)n1)c1ccncc1,26.4
7,CCc1c(O)nc(SCC(=O)N(CC)CC)n(C(C)CC)c1=O (stereo unspecified),29
8,Cc1nc(Nc2ccc(Cl)cn2)sc1C(=O)NCCCN1CCCCC1,52.3
9,COCCN(Cc1noc(-c2ccc(OC)cc2)n1)C1CC1,15.5
10,Cc1noc(C)c1CN1CCC[C@]2(C[C@@H](Oc3ccccn3)CO2)C1,87
11,CC(O)C(=O)N1CCC(c2[nH]ncc2-c2ccccc2)CC1 (stereo unspecified),1.66
12,Cc1cc(NC(=O)CN2CCCC2c2noc(C(C)C)n2)n(C)n1 (stereo unspecified),6.81
13,O=C(CN1CCc2c(ncn2C2CC2)C1)NC1CCOCC1,5.7
14,CC(=O)N1CCC(c2cnc(NC3CCOCC3)cn2)CC1,-20.6
15,COc1cc2cc(C)c(SCCN3CCCCC3)nc2cc1OC,51.7
16,C[C@@H](NCc1cccc(Cl)c1)c1onc(-c2ccc(F)cc2)c1C(=O)O,-3.58
17,COc1ccccc1CNC(=O)CN(C)C(C)c1nccs1 (stereo unspecified),-45.6
18,CCN(Cc1nc(COC)no1)C(=O)CCn1c(C)cc2ccccc21,36.7
19,Cc1cnn(CCNCc2nc(-c3ccccn3)no2)c1,-50.5
20,Cc1ccsc1CN1CCn2c(COc3cccnc3)cnc2C1C (stereo unspecified),65.7
21,COc1cc(CNCc2ccnc(N3CCCC3)c2)cc(OC)c1,59.6
22,COC(C)Cc1nc(-c2cnn3c(C)cc(C)nc23)no1 (stereo unspecified),31.2

row,Compound,INHIBITION [%]
1,CN(C)c1cc(C(=O)N2CCCCCC2)ccn1,5.308
2,Cn1ccnc1CNC(=O)CC1CCCCO1 (stereo unspecified),19.25
3,CCc1cnc(N)nc1N(C)CCc1cnn(C)c1,2.84
4,Cc1cc(Br)ccc1C(=O)Nc1c(C(N)=O)n[nH]c1C,3.87
5,NC(=O)C1CCN(c2cncc(-n3cccn3)n2)CC1,48.3
6,O=C(O)c1ccccc1-c1ccc(CN2CC(c3ccncn3)C2)o1,6.1
7,Oc1cc(C2CCCCN2C2CCCC2)nc(-c2cccnc2)n1 (stereo unspecified),15.5
8,COc1c(CNCc2cccnc2N2CCN(C)CC2)c(C)nn1C,51.3
9,Cc1cc2nc(O)c(O)nc2cc1S(=O)(=O)NC1CC1,60.7
10,COC(=O)CCN1CCC(NC(=O)OC(C)(C)C)CC1,50.2
11,COCCN1CCCn2c(nc(CNC(=O)COC)cc2=O)C1,31.2
12,CCC[C@@H]1CN(c2cncc(C(=O)N3CCOCC3)n2)C[C@H]1N(C)C,-31.7
13,COC(=O)C1CCN(C(=O)Cn2ccc(-c3ccc(F)cc3)n2)CC1,-36.4
14,CN1CCC/C1=N\S(=O)(=O)c1ccc(NC(=O)CCc2cccs2)cc1,27.4
15,Cc1ccc(-c2nc(CN3CC(n4nc(C)cc4C)C3)no2)cc1,1.86
16,O=C(NCCOc1ccc(Cl)cn1)Nc1cccnc1,-24.7
17,COc1ccccc1OC1CN(C(=O)Cc2c(C)nc3ccccn23)C1,-7.2
18,CC(NC(=O)c1cccs1)C(=O)Nc1cccnc1N1CCCCC1 (stereo unspecified),-36.3
